ATXN2 expr inh: ATXN2 expression inhibition | HEK-293 ATXN2-luciferase reporter, luminescence, 24 h | Potency, µM (doses to about 57 µM), most hits filed as inhibitors | actives 0.72% (n = 360,000); also: nearly all actives have a fitted effect of over 55% in size
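ATXN2-luciferase reporter cells (luciferase flanked by upstream and downstream ATXN2 gene portions) were treated 24 h at 37 °C with compounds at up to 57 uM. SteadyGlo luminescence gave expression; GF-AFC fluorescence gave viability.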
KB-V1 MDR tox: kills drug-selected multidrug resistant KB-V1 cells. KB-V1 MDR cells viability, CellTiter-Glo, 72 h. Potency, µM (highest dose often 46.1 µM), actives largely listed as cytotoxic. actives 3.4% (n = 400,000). AID 1347076; also: nearly all actives have a fitted effect of over 60% in size
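KB-V1, DMEM (no phenol red) + 10% FBS; cpd pin-transferred, titration series; 72 h, 37 degrees C; CellTiter-Glo, luminescence. Data normalized, curve-fit.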
HepG2 tox: HepG2 cytotoxicity, counter-screen for TGF-b inhibitors; Potency, µM (titrated, usually from 46.1 µM), actives largely listed as cytotoxic; actives 0.76% (n = 410,000); AID 588856; HepG2 CAGA-GFP viability, ATP luminescence, 18 h
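CellTiter-Glo luminescence gave cytotoxicity after 18 hours at 37 degrees C. The cells were HepG2 CAGA-GFP in 1% FBS DMEM, stimulated with 500 pg/mL TGF-beta after compound addition. %Activity was normalised to no-cell wells (complete cell-killing) and DMSO (no toxicity), and curves were fitted and classified.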
S2 tox: cell viability loss in ATXN counter-screen. S2 cells (HEK-293 line with an ATXN2-luciferase reporter) viability, CellTiter-Fluor protease fluorescence, 24 h. Potency, µM (series often up to 56.7 µM), most hits filed as cytotoxic. actives 0.49% (n = 400,000); also: nearly all actives have a fitted effect of over 40% in size
TGFb inhibitor: blocks TGF-b signaling | HepG2 CAGA-GFP TGF-b/SMAD3 reporter, GFP fluorescence, 18 h; TGF-beta stimulated, 500 pg/mL final | Potency, µM (highest dose often 46.1 µM), hits mostly inhibitors | actives 1.2% (n = 410,000) | AID 588855; also: nearly all actives have a fitted effect of over 65% in size
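GFP signal (ex488/em500-530) from TGF-beta-stimulated HEPG2 CAGA-GFP cells, 500 pg/mL final, 18 h at 37 degrees C in DMEM plus 1% FBS, normalized to unstimulated and DMSO-stimulated controls.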
KB-3-1 tox: kills parental KB-3-1 adenocarcinoma cells. KB-3-1 viability, CellTiter-Glo ATP luminescence, 72 h. actives 1.4% (n = 400,000). Potency, µM (series often up to 46.1 µM), actives largely listed as cytotoxic; also: nearly all actives have a fitted effect of over 60% in size
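72 h, 37 °C compound treatment of KB-3-1 parental cells; CellTiter-Glo added, 10 min, luminescence read. Data corrected against DMSO-only plates and normalized before curve fitting.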
Numbers stand for hits; i = inactive; ? = inconclusive; nt = no result given; [ ] = remark or other dose. Compounds with a hit are over-represented: about 5.9% of the library has one in this group of screens. Calls follow the shape of the dose curve; as a rule, active = well fitted curve in the direction sought with a large enough effect; inconclusive = small, poorly fitted or top-dose-only effect, or another doubt; inactive = no such curve, though single readings can be large; an effect the other way counts as inactive or inconclusive.

SMILES	ATXN2 expr inh	KB-V1 MDR tox	HepG2 tox	S2 tox	TGFb inhibitor	KB-3-1 tox
Nc1ccc(N2CCN(c3ccc(Cl)c(Cl)c3)CC2)cc1	i	18.4µM	i	i	i	20.6µM
O=c1c(Cl)c(Nc2cccc(Cl)c2)cnn1-c1nc2ccccc2s1	i	i	i	i	i	?
CCCCN(CCCC)Cc1ccc(C(=O)NNC(=O)Nc2ccc(F)cc2)o1	i	i	17.8µM	i	i	i
Cc1cccc2c1NC(=O)/C2=C\C(=O)c1cccs1	?	?	i	i	10µM	i
C=CCC[C@H](Cc1ccc(F)cc1)C(=O)OC[C@H](Cc1c[nH]c2ccccc12)NC(=O)[C@@H](CC=C)CC(=O)N[C@H](CO)Cc1ccccc1	i	i	i	?	13µM	?
CCN(CC)S(=O)(=O)c1cc(NC(=O)C(C)N2CCN(c3ccccn3)CC2)ccc1C (centres undefined)	i	i	i	i	i	i
O=C(NC(=S)Nc1ccccc1O)c1ccc(-c2ccc(Cl)cc2)o1	i	i	i	i	?	?
CCOC(=O)Cn1c2c(c(=N)c3c1CCC3)CCC2	i	i	i	i	i	?
O=C(CCNS(=O)(=O)c1cccc2nonc12)NC1CCCc2ccccc21 (centres undefined)	i	23µM	i	i	i	i
Cc1ccccc1C(=O)Nc1nc2c(s1)CC(C(C)(C)C)CC2 (centres undefined)	i	i	i	i	i	i
CC1CCC(C(=O)NC(C(=O)NCc2cccnc2)C(C)C)CC1 (centres undefined)	i	21µM	i	?	i	i
Cn1c(Cc2cccs2)nnc1SCC(=O)N1CCCc2ccccc21	i	i	i	i	i	i
CCCCCCCCCCCCCCCC[n+]1cccc2ccccc21	?	23µM	11µM	18µM	6.3µM	?
CCOC(=O)[C@]12CCCC=C1N(CCc1ccc(OC)c(OC)c1)C(=O)[C@H](CC(=O)NCCc1ccccc1OC)C2	nt	13µM	nt	nt	nt	i
O=C(NC1CCC(n2cc(C(=O)NC3CC3)nn2)CC1)C(=O)c1ccccc1 (centres undefined)	nt	nt	nt	i	nt	nt
CCc1sc(Nc2cccc(Cl)c2)nc1-c1cc2cccc(OC)c2oc1=O	i	i	i	i	i	i
CCOC(=O)COc1cccc2c(=O)n(CC(N)=O)ccc12	i	i	i	i	i	i
COc1cccc(/C=N/NC(=O)c2cccc([N+](=O)[O-])c2)c1OS(=O)(=O)c1ccccc1	i	10µM	i	?	i	i
Cc1nc2ccccn2c1-c1csc(Nc2cccc(C(=O)O)c2)n1	i	i	i	i	i	i
CCOc1ccc(Nc2nc3c(c(=O)[nH]2)CCCC3)cc1	i	18µM	i	i	i	i
O=C(c1ccc2c(c1)N(Cc1ccccc1)C(=O)c1ccccc1S2)N1CCCC1	i	2.3µM	i	i	?	i
COc1ccccc1CCC(=O)Nc1nccs1	i	i	i	i	i	i
O=C(CC(c1cccs1)N1Cc2ccccc2C1=O)Nc1cccc(F)c1 (centres undefined)	i	?	i	i	i	i
CC(=O)c1cccc(NC(=O)COc2ccccc2C(=O)Nc2ccccc2)c1	nt	i	i	nt	i	i
CCS(=O)(=O)NCC(c1ccco1)N1CCN(c2ccccc2)CC1 (centres undefined)	i	23µM	i	i	i	i
SMILES	ATXN2 expr inh	KB-V1 MDR tox	HepG2 tox	S2 tox	TGFb inhibitor	KB-3-1 tox
Cn1nnnc1SCCNCc1ccc(OCc2ccccc2Cl)cc1	i	?	i	i	i	23µM
COc1ccc(-c2c(C)nn3c4c(cnc23)C(=O)CC(c2ccc(C)cc2)C4)cc1 (centres undefined)	i	i	i	i	i	i
Cc1ccc(C)c(N2CCN(S(=O)(=O)c3cc(-c4cc(C)no4)ccc3C)CC2)c1	nt	i	i	nt	?	i
CCOC(=O)N/N=C\c1ccc([N+](=O)[O-])s1	?	i	i	?	22.4µM	?
COc1ccc(OC)c(C2Nc3c(C)cc(C)cc3-c3cc(C)nn32)c1 (centres undefined)	i	i	i	?	?	i
Nn1cnnc1N/N=C\c1ccc(-c2ccccc2[N+](=O)[O-])o1	i	2.1µM	i	?	?	7.3µM
CCc1cccc(CC)c1NC(=O)CCS(=O)(=O)c1ccc(Br)s1	i	i	i	i	i	i
CS(=O)(=O)NCC(c1ccco1)N1CCN(c2ccccc2)CC1 (centres undefined)	nt	nt	i	nt	i	nt
CCOc1ccc(-n2c(-c3ccccc3)c[n+]3c2CCC3)cc1	i[11.3 µM]	?	i	?	?	i
CN(C)S(=O)(=O)c1ccc(Cl)c(C(=O)Nc2nc3ccccc3[nH]2)c1	i	i	i	i	i	i
O=C(NCc1cccnc1)/C(=C/c1ccc(-c2cccc(Cl)c2)o1)S(=O)(=O)c1ccccc1	?	?	i	i	?	i
O=C(c1ccc(COc2ccc(Br)cc2)o1)N1N=C(C(F)F)CC1(O)C(F)F (centres undefined)	i	i	i	?	i	i
COc1cc(C2C3=C(COC3=O)Oc3cc4c(cc32)OCO4)ccc1OC(C)=O (centres undefined)	i	2.1µM	i	?	i	0.82µM
Cc1cnc(-n2ncc(C(=O)NCCN3CCOCC3)c2-c2cccs2)nc1-c1ccc(F)cc1	nt	nt	nt	i	nt	nt
CCCCCCCCN1C(=O)[C@H](CC(=O)NCCc2ccccc2OC)C[C@@]2(C(=O)OCC)CCCC=C12	?	21µM	nt	22µM	nt	i
CCOc1ccc(Nc2c(S(=O)(=O)c3ccccc3)cnc3ccc(CC)cc23)cc1	?	?	i	?	11µM	i
CC(C)CN=C(NS(=O)(=O)c1ccccc1)C(Cl)(Cl)Cl	?	?	11.2µM	?	?	8.2µM
Cc1cc(C)n2nc(S(=O)(=O)N(C)Cc3ccccc3)nc2n1	i	i	i	i	i	i
CCn1c(SCC(=O)Nc2ccc(C(C)=O)cc2)nc2nc3c(cc2c1=O)CCCC3	?	i	i	28.2µM	i	i
CCc1ccccc1NC(=O)CSC1=Nc2ccccc2C2=NC(Cc3ccccc3)C(=O)N12 (centres undefined)	i	?	i	?	i	i
CCOC(=O)C1CCCN(C(=O)c2ccc3c(c2)N(Cc2ccccc2)C(=O)c2ccccc2S3=O)C1 (centres undefined)	i	?	i	i	10µM	i
CCCCCCCCCn1c2c(c(=N)c3c1CCC3)CCCC2	?	i	i	?	6.3µM	?
Cc1cccc(Nc2ccc(S(=O)(=O)N3CCOCC3)cc2[N+](=O)[O-])c1	i	i	i	i	i	i
Oc1cc(Nc2cccnc2)cc2cccnc12	?	i	i	?	?	20.6µM

Source: PubChem BioAssay (National Center for Advancing Translational Sciences (NCATS))
